Measured values published in PubChem BioAssay (Tox21).
Results filed as inconclusive are left out. A number with no mark means an inactive call. Calls of active or inactive are those of the source. Calls follow the shape of the full dose curve.

assay: p53 small molecule agonists, cell-based qHTS assay with rat liver microsomes: qHTS cell viability counter screen (AID 1963580); details: p53RE-bla HCT-116 + rat microsomes, ATP viability, 16 h; series mostly up to 66 µM; activity change, negative = cytotoxicity: at the top concentration; also: nearly all actives have a fitted effect of over 45% in size
Source text: National Center for Advancing Translational Sciences [NCATS]
Division of Preclinical Innovation [DPI]
U.S. Environmental Protection Agency [EPA]
National Institutes of Environmental Health Sciences [NIEHS]
National Toxicology Program [NTP]
U.S. Food and Drug Administration [FDA]
p53, a tumor suppressor protein, is activated following cellular insult, including DNA damage and other cellular stresses. The activation of p53 regulates cell fate by inducing DNA repair, cell cycle arrest, apoptosis, or cellular senescence. The activation of p53, therefore, is a good indicator of DNA damage and other cellular stresses. The CellSensor p53RE-bla HCT-116 cell line contains a stably integrated beta-lactamase reporter gene under control of the p53 response elements. The activation of the reporter gene under culture conditions can be detected by fluorescence intensity. This cell line was used to screen the Tox21 10K compound library in the condition of presence of rat liver microsomes and to identify agonists that activate the p53 signaling pathway after in vitro metabolic activation (Ooka et al., Archive of Toxicology 96:1975-1987, 2022). The cytotoxicity of the Tox21 compound library against the p53 RE-bla HCT-116 cell line was tested in parallel by measuring the intra cellular ATP content in the same wells.
Tox21 Assay Protocol Summary:
The p53RE-bla cells were dispensed at 4,000cells/3ul/well in 1536-well black-clear bottom plates. After the assay plates were incubated at 37 C, 5% CO2 incubator for 5 hours, 23 nL of compounds dissolved in DMSO, positive controls or DMSO only was transferred to the assay plate. Following compound addition, 3 uL of rat liver microsomes (Molecular Toxicology, Boone, NC) at final concentration of 0.5 mg/mL and 1uL of B-Nicotinamide adenine dinucleotide 2'-phosphate (NADPH) at final concentration of 0.5 mg/mL were transferred to the assay plate. The plates were incubated at 37 C for 16 hours. 1 uL of LiveBLAzer detection mixture was added to each well and the plates were incubated at room temperature in the dark for 2 h. Fluorescence intensity at 460 and 530 nm emission and 405 nm excitation were measured by an Envision plate reader. For cell viability readout that measures cytotoxicity, 4 ul/well of CellTiter-Glo reagent was added into the assay plates using a Flying Reagent Dispenser. After 30 min incubation at room temperature, the luminescence intensity in the plates was measured using a ViewLux plate reader.
% is scaled to controls: 0 for no effect and ±100 for the full control effect.

First: CCCCCCCCC(CO)CCCCCC (stereo not given)
Second: CCCCCCCCCOC(=O)CCCCC(=O)OCCCCCCC
The “activity change, negative = cytotoxicity” value of the first is lower: -0.54% for the first, -0.41% for the second.

Compared with `CC(CN)CCCN` (stereo not given), `CCCCCC(C)O` (stereo not given) is higher in “activity change, negative = cytotoxicity” value: -13.9% for the first, -1.51% for the second.

First: O=C1CCC(=O)N1Cl
Second: O=C1c2ccccc2C(=O)N1SC1CCCCC1
The “activity change, negative = cytotoxicity” value of the first is higher: -7.04% for the first, -19% for the second.

Going from `CC(=O)c1ccc2c(c1)[C@H](NC(=O)c1ccc(F)cc1)[C@@H](O)C(C)(C)O2` to `COc1ccc(C(=O)c2ccc(C)cc2)c(O)c1`, the “activity change, negative = cytotoxicity” value rises from -5.85% to 1.61%.

Compared with `C=CCCCCCCC=C`, `CC/C=C\CC/C=C/CO` is lower in “activity change, negative = cytotoxicity” value: 2% for the first, -1.07% for the second.

First: C(=C(c1ccccc1)c1ccccc1)c1ccccc1
Second: Oc1ccc2c(c1)-c1ccccc1C2
The “activity change, negative = cytotoxicity” value of the first is higher: 2.88% for the first, -10.3% for the second.

Compared with `CCOc1ccc(N=Nc2ccc(/C=C/c3ccc(N=Nc4ccc(OCC)cc4)cc3S(=O)(=O)O)c(S(=O)(=O)O)c2)cc1`, `CCOc1ccc(NC(N)=O)cc1` is lower in “activity change, negative = cytotoxicity” value: 0.4% for the first, 0% for the second.

Going from `OC/C(Br)=C(\Br)CO` to `C=C(C)C(=O)OCCOCCOC(=O)C(=C)C`, the “activity change, negative = cytotoxicity” value falls from 3.61% to -8.52%.

Compared with `COCCOC`, `CCCC(=O)OC` is higher in “activity change, negative = cytotoxicity” value: 3.6% for the first, 17.6% for the second.

Going from `CC(=O)[O][Al]` to `N=C(N)S(=O)O`, the “activity change, negative = cytotoxicity” value falls from 3.29% to 2.9%.

Going from `Clc1nc2ccccc2nc1Cl` to `Oc1ccc2c(c1)Cc1ccccc1-2`, the “activity change, negative = cytotoxicity” value falls from 10.3% to -7.45%.

First: OCc1c[nH]c2ccccc12
Second: BrCCOc1ccccc1
The “activity change, negative = cytotoxicity” value of the first is lower: -10.4% for the first, 4.71% for the second.

Compared with `[Ca+2]`, `CC1(C)SC(C)(C)SC(C)(C)S1` is higher in “activity change, negative = cytotoxicity” value: 1.33% for the first, 2.56% for the second.

Compared with `CCCCCCC(C)OC(=O)COc1nc(F)c(Cl)c(N)c1Cl` (stereo not given), `COc1ccc(COC=O)cc1` is higher in “activity change, negative = cytotoxicity” value: -12.1% for the first, 2.51% for the second.

Compared with `CS(=O)(=O)CCNCc1ccc(-c2ccc3ncnc(Nc4ccc(OCc5cccc(F)c5)c(Cl)c4)c3c2)o1`, `C[C@@H](NCCCc1cccc(C(F)(F)F)c1)c1cccc2ccccc12` is higher in “activity change, negative = cytotoxicity” value: -3.67% [at 30.3 µM] for the first, 1.18% [at 30.3 µM] for the second.

Going from `CC(=O)N[C@@H](CCC(=O)O)C(=O)O` to `CO[C@@]1(NC(=O)Cc2cccs2)C(=O)N2C(C(=O)O)=C(COC(N)=O)CS[C@@H]21`, the “activity change, negative = cytotoxicity” value falls from -0.869% [at 30.3 µM] to -4.57% [at 30.3 µM].

Going from `CN1CCN(C(=O)C2CCCCC2)CC1` to `CCN(CC)CC1CCCCN1CC(=O)N1c2ccccc2C(=O)Nc2cccnc21` (stereo not given), the “activity change, negative = cytotoxicity” value rises from -8.78% [at 30.3 µM] to -5% [at 30.3 µM].

Compared with `COC1=C(OC)C(=O)C(CCCCCCCCCCO)=C(C)C1=O`, `CCCCOCCOCCOCc1cc2c(cc1CCC)OCO2` is higher in “activity change, negative = cytotoxicity” value: -1.97% [at 30.3 µM] for the first, 2.53% [at 30.3 µM] for the second.

First: O=Cc1ccc(O)c(O)c1O
Second: COC(=O)[C@@H](N)Cc1ccc(O)c(O)c1
The “activity change, negative = cytotoxicity” value of the first is lower: 7.08% [at 30.3 µM] for the first, 10.1% [at 30.3 µM] for the second.

In the case of `Cc1cc2nc3c(=O)[nH]c(=O)nc-3n(C[C@H](O)[C@H](O)[C@H](O)CO)c2cc1C`, the Potency is reported as “inactive”.

`COC=O` showed an activity change, negative = cytotoxicity of 1.32% [at 5.99 µM].
